# According to PubChem BioAssay (EPA / NIEHS):
# Results filed as inconclusive are left out. Calls of active or inactive are those of the source. Rule for the calls: active = hit-call score of the fitted dose curve at least 0.9, where 1 is the maximum; inconclusive = response in the unintended direction; inactive = score below 0.9.
# Columns and labels:
# [1] = molecular target: zebrafish Estrogen Receptor (ESR1), esr1 (gene 259252) (UniProt P57717); test: ATG_zfER1_XSP1: Attagene TRANS-FACTORIAL Multi-Species (XSP1) HepG2 Assay for zebrafish Estrogen Receptor (ESR1) (AID 2283772)
# In short: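 Reporter mRNA induction, gauged via RT-PCR/capillary electrophoresis fluorescence relative to DMSO controls, in HepG2 cells transiently carrying GAL4-UAS reporter units; 24 h dosing.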
# [2] = tested on: zebrafish Estrogen Receptor (ESR2B), gene 317733; test: ATG_zfER2b_XSP1: Attagene TRANS-FACTORIAL Multi-Species (XSP1) HepG2 Assay for zebrafish Estrogen Receptor (ESR2B) (AID 2283773)
# In short: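 Multiplexed TRANS format in transfected HepG2 liver cells, chimeric NR-Gal4 from zebrafish ESR2B. 24 h dosing; medium contains 3 nM 6-alpha-fluorotestosterone. mRNA induction by RT-PCR/CE, positive direction vs DMSO.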
# [3] = tested on: frog Estrogen Receptor (ESR2), gene 100174814; test: ATG_frER2_XSP1: Attagene TRANS-FACTORIAL Multi-Species (XSP1) HepG2 Assay for frog Estrogen Receptor (ESR2) (AID 2283774)
# In short: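 HepG2, transient MRTU transfection (GAL4-UAS reporters, exogenous NR-Gal4 chimeras); 24 h compound exposure; 3 nM 6α-fluorotestosterone co-added; total RNA → RT-PCR → 6-FAM primer extension → HpaI → CE. Positive direction vs DMSO.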
# [4] = ACEA_AR_antagonist_AUC_viability: ACEA Biosciences xCELLigence Real-Time Cell Analysis on Androgen Receptor Antagonism for Viability (AID 2283776);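 note: 22Rv1 human prostate cancer cells growing on impedance electrode plates; area under impedance growth curve at 80 h after dosing as viability; hits lower the growth signal relative to DMSO meaning cytotoxicity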
# In short: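 Viability endpoint from label-free cell-index monitoring: 22Rv1 cultures treated with an eight-point 1:4 dilution series starting at 100 uM final, AUC at 80 h fitted against DMSO.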
# [5] = tested on: frog Estrogen Receptor (ESR1), gene 398734; test: ATG_frER1_XSP1: Attagene TRANS-FACTORIAL Multi-Species (XSP1) HepG2 Assay for frog Estrogen Receptor (ESR1) (AID 2283777)
# In short: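 Transient MRTU transfection, HepG2 (human liver); 24 h dosing, 3 nM 6α-fluorotestosterone co-added; RNA → RT-PCR → 6-FAM labeling → CE; upward activity vs DMSO.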
# [6] = tested on: zebrafish Estrogen Receptor (ESR2A), gene 317734; test: ATG_zfER2a_XSP1: Attagene TRANS-FACTORIAL Multi-Species (XSP1) HepG2 Assay for zebrafish Estrogen Receptor (ESR2A) (AID 2283778)
# In short: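 Transient transfection of HepG2 (human liver) with MRTU constructs; chemical dosing for 24 h; medium contained 3 nM 6-alpha-fluorotestosterone to partly stimulate AR. RT-PCR/CE fluorescence of reporter transcripts; positive direction vs DMSO.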
# [7] = molecular target: chicken Estrogen Receptor (ESR1), ESR1 (gene 396099) (UniProt P06212); test: ATG_chERa_XSP1: Attagene TRANS-FACTORIAL Multi-Species (XSP1) HepG2 Assay for chicken Estrogen Receptor (ESR1) (AID 2283779)
# In short: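 Read-out: fluorescent reporter mRNA fragments resolved by capillary electrophoresis after RT-PCR and HpaI digestion. Transfected HepG2 cells carried chimeric NR-Gal4 constructs, were dosed 24 h with 3 nM 6-alpha-fluorotestosterone added, and activity was fitted upward relative to DMSO.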
# [8] = tested on: turtle Estrogen Receptor (ESR1), gene 101933533; test: ATG_trERa_XSP1: Attagene TRANS-FACTORIAL Multi-Species (XSP1) HepG2 Assay for turtle Estrogen Receptor (ESR1) (AID 2283781)
# In short: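 Transfect HepG2 with reporter units → dose chemical 24 h (medium has 3 nM 6-alpha-fluorotestosterone) → isolate RNA, RT-PCR → FAM primer extension, HpaI digest → capillary electrophoresis; gain of signal vs DMSO.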
# [9] = molecular target: AR (gene 367) (UniProt P10275); test: ACEA_AR_agonist_80hr: ACEA Biosciences xCELLigence Real-Time Cell Analysis on Androgen Receptor Agonism for Proliferation (AID 2283783);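 note: hits increase impedance growth signal above DMSO baseline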
# In short: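 Impedance (RT-CES) growth signal at 80 h post-dose; 22Rv1 cells, 8-pt 1:4 series, top 100 uM final, DMSO ≤0.5%; duplicate plates; gain-of-signal fit relative to DMSO baseline.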
# [10] = molecular target: AR (gene 367) (UniProt P10275); test: ACEA_AR_antagonist_80hr: ACEA Biosciences xCELLigence Real-Time Cell Analysis on Androgen Receptor Antagonism for Proliferation (AID 2283787);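 note: 22Rv1 human prostate cancer cells with growth followed by electrical impedance; hits lower the impedance growth signal relative to DMSO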
# In short: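 Measures real-time proliferation of 22Rv1 prostate cancer cells by electrode impedance at 80 hours after dosing. Test articles ran at eight concentrations (1:4 steps, top 100 uM final) in biological duplicate.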
# [11] = ATG_M_06_XSP1: Attagene TRANS-FACTORIAL Multi-Species (XSP1) HepG2 Assay for M06 Transcription Factor (Internal Marker) (AID 2283790)
# In short: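 This background-control readout tracks M06 reporter mRNA, measured by RT-PCR and capillary electrophoresis. HepG2 cells transiently carrying the GAL4-UAS reporter panel were dosed for 24 h with 3 nM 6-alpha-fluorotestosterone added for partial AR stimulation; increases were scored relative to DMSO.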
# [12] = ATG_M_61_XSP1: Attagene TRANS-FACTORIAL Multi-Species (XSP1) HepG2 Assay for M61 Transcription Factor (Internal Marker) (AID 2283797)
# In short: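 Background-control readout: reporter transcripts measured by RT-PCR and capillary electrophoresis 24 h after dosing transiently transfected HepG2 multi-reporter cells, with 3 nM 6-alpha-fluorotestosterone present. Fitted in the positive direction relative to DMSO.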
# [13] = ACEA_ER_AUC_viability: ACEA Biosciences xCELLigence Real-Time Cell Analysis on Estrogen Receptor Agonism for Viability (AID 2283782);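 note: hit means loss of impedance signal meaning reduced cell growth or viability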
# In short: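 Read-out: real-time electrical impedance (RT-CES) area under curve, loss of signal taken as reduced viability, normalized to DMSO baseline. T-47D cells, charcoal-stripped serum medium, compounds up to 100 uM final, continuous exposure, 80 h.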
# [14] = ACEA_AR_agonist_AUC_viability: ACEA Biosciences xCELLigence Real-Time Cell Analysis on Androgen Receptor Agonism for Viability (AID 2283775);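 for AC50: viability read 80 hours after compound addition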
# In short: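 Viability endpoint from xCELLigence impedance in 22Rv1 prostate cells at 80 h. Eight-point series, 100 uM maximum final.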
# [15] = STM_H9_NormalizedViability: Cytotoxicity Assessment at 120 hours in the Stemina devTOX quickPredict H9 human embryonic stem cell (hESC)-based Assay (AID 2283784)
# In short: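 Here, H9 cells received test compound with daily medium renewal. Each plate included methotrexate references (1uM, 5 nM), 0.1% DMSO and media blanks; CellTiter-Fluor RFU was normalized to DMSO.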
# AR (gene 367), sequence (P10275 whole entry, looked up): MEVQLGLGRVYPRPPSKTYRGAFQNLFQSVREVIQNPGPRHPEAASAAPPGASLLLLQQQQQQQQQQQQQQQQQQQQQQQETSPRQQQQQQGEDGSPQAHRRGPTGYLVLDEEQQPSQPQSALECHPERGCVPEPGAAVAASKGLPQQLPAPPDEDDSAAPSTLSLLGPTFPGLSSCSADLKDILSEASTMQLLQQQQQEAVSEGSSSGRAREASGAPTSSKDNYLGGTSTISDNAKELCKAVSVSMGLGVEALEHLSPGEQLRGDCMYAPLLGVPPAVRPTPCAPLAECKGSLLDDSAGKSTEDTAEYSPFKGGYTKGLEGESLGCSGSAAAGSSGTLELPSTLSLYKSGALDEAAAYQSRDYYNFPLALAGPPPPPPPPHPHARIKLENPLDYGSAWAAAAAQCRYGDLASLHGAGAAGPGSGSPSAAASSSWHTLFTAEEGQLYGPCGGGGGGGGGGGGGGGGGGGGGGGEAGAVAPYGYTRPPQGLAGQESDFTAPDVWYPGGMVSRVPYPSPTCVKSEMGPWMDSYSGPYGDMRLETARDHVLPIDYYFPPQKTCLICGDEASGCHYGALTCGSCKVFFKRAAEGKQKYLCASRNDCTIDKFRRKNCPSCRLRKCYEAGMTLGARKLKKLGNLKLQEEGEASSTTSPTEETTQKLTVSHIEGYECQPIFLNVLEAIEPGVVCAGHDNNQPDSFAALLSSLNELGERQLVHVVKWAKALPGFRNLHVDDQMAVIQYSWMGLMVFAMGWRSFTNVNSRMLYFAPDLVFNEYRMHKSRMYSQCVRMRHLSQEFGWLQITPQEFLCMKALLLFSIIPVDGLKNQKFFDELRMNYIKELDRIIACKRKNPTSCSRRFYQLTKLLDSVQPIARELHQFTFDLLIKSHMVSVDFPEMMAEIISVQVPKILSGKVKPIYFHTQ
# zebrafish Estrogen Receptor (ESR1), esr1 (gene 259252), sequence (P57717 whole entry, looked up, the tested form may be a part): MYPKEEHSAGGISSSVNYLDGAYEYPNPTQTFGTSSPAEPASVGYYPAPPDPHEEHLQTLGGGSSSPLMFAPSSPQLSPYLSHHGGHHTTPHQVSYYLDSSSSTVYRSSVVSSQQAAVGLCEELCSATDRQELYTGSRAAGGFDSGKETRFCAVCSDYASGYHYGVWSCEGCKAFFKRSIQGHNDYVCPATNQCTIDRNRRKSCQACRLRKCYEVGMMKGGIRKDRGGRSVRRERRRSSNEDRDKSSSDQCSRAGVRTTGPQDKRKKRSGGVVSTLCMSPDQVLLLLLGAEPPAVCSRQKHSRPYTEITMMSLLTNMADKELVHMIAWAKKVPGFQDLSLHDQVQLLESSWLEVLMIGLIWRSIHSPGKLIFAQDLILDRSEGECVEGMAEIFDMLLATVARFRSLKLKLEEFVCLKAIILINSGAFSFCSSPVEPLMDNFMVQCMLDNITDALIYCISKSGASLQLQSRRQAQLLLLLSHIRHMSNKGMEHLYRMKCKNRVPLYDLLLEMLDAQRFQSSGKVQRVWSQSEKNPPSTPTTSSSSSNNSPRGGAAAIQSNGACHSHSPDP
# chicken Estrogen Receptor (ESR1), ESR1 (gene 396099), sequence (P06212 whole entry, looked up, the tested form may be a part): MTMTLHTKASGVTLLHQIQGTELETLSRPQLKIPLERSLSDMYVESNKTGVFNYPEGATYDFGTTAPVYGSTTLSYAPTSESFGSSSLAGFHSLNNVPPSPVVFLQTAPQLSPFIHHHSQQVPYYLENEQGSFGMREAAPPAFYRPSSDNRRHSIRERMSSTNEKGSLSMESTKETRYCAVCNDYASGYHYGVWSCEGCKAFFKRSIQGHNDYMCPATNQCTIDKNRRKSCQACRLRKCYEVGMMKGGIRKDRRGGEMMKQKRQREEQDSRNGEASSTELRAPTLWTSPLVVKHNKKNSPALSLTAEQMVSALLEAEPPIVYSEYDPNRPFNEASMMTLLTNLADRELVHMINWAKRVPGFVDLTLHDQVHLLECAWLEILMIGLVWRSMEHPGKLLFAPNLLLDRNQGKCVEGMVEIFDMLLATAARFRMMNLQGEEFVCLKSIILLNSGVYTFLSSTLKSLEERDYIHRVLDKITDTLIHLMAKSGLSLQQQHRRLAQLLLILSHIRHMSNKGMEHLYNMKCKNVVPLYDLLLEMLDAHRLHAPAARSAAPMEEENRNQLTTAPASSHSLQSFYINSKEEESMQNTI
compound,measurement,setting,value
C[C@]12CC[C@H]3C(=CCc4cc(O)ccc43)[C@@H]1CCC2=O,AC50,[1],23.1 nM (active)
same,AC50,[2],17.2 nM (active)
same,AC50,[3],19.6 nM (active)
same,outcome,[4],inactive
same,AC50,[5],20.2 nM (active)
same,AC50,[6],13.9 nM (active)
same,AC50,[7],6.59 nM (active)
same,AC50,[8],5.94 nM (active)
same,outcome,[9],inactive
same,AC50,[10],687 nM (active)
same,outcome,[11],inactive
same,outcome,[12],inactive
Cc1cc(=O)[nH]c(C(C)C)n1,outcome,[13],inactive
CCCCOC(=O)C(C)O (centres undefined),outcome,[14],inactive
same,outcome,[4],inactive
same,outcome,[13],inactive
Oc1ccc(C2(c3ccc(O)c(C4CCCCC4)c3)CCCCC2)cc1C1CCCCC1,AC50,[13],38900 nM (active)
CCC(Cc1c(I)cc(I)c(N)c1I)C(=O)O (centres undefined),outcome,[14],inactive
same,outcome,[4],inactive
CCc1cc(Cc2cc(CC)c(N)c(CC)c2)cc(CC)c1N,outcome,[14],inactive
same,AC50,[13],68300 nM (active)
CCc1cccc(C)c1N(C(=O)C(=O)O)C(C)COC (centres undefined),outcome,[13],inactive
CCCCC(CC)COC(=O)c1ccc(N(C)C)cc1 (centres undefined),outcome,[14],inactive
same,outcome,[4],inactive
same,AC50,[13],87800 nM (active)
same,outcome,[15],inactive
CCCCCCCCn1sc(Cl)c(Cl)c1=O,AC50,[14],21300 nM (active)
same,outcome,[4],inactive
same,AC50,[13],1990 nM (active)
Cc1ccc([N+](=O)[O-])c(C)c1,outcome,[14],inactive
Cc1ccc(O)c(-n2nc3ccccc3n2)c1,outcome,[14],inactive
same,outcome,[4],inactive
CCCCCCCC/C=C\CCCCCCCC(=O)N(C)CC(=O)O,AC50,[13],83400 nM (active)
CC(C)OC(=O)COc1ccc(Cl)cc1Cl,AC50,[13],66800 nM (active)
CCn1c2ccccc2c2ccccc21,AC50,[13],66300 nM (active)
NC(=O)C(F)(F)C(F)(F)C(F)(F)C(F)(F)C(F)(F)C(F)(F)C(F)(F)F,outcome,[13],inactive
CCCCCCCC/C=C\CCCCCCCC(=O)OCC(O)CO (centres undefined),outcome,[4],inactive
same,AC50,[13],50000 nM (active)
same,AC50,[9],27900 nM (active)
same,outcome,[10],inactive
CCCCCCCCCCCCCC[P+](CCCC)(CCCC)CCCC,AC50,[14],13.8 nM (active)
same,AC50,[4],13.8 nM (active)
same,AC50,[13],1730 nM (active)
same,outcome,[9],inactive
same,AC50,[10],43.6 nM (active)
CCN=c1cc2oc3cc(NCC)c(C)cc3c(-c3ccccc3C(=O)OCC)c-2cc1C,AC50,[14],13.8 nM (active)
same,AC50,[4],13.8 nM (active)
same,AC50,[13],5610 nM (active)
same,outcome,[9],inactive
same,AC50,[15],116 nM (active)
same,AC50,[10],43.6 nM (active)
OCC1CCCO1 (centres undefined),AC50,[9],585 nM (active)
F[Si-2](F)(F)(F)(F)F,outcome,[9],inactive
same,outcome,[10],inactive
